In PubChem BioAssay AID623868 (Vanderbilt High Throughput Screening Facility, 2012):
Out of some 2,100 compounds screened, about 760 (36%) were called active.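 Rule for the calls: active = thallium-flux fluorescence traces judged by eye to show enhanced or reduced glutamate response, manual score 1 or -1, so both directions (some results past the limit were not filed as active); inactive = the rest, including fluorescent or raised-baseline compounds.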 Not all results are given here.

assay: thallium influx changes without GIRK channels – cell-based, HEK-293 rmGlu8, no GIRK, thallium flux, counter-screen for GIRK activator project, confirmation (AID 623868); settings: thallium flux fluorescence, at 10 µM, actives lie on both sides, codes: 1 enhancer, -1 blocker, 0 none, thallium stimulus containing EC20 glutamate;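 note: extra codes mark interference with 3 for fluorescent and 4 for baseline rise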

SMILES | manual score
CC1(C)Cc2ccccc2-c2nnc(SCC(=O)Nc3nc4ccccc4s3)n21 | 0 (inactive)
N#CCN1C(=S)N=C(Nc2cccc(Cl)c2)C12CCCCC2 | 0 (inactive)
O=C(Nc1nnc(-c2ccccc2F)s1)C1CCCO1 (configuration not stated) | 0 (inactive)
COc1ccccc1C(=O)N1c2ccccc2Sc2ccccc21 | -1 (active)
COc1ccc(CN(C)CC(=O)NC(=O)NCc2ccccc2)cc1OC | 0 (inactive)
CCOC(=O)C1CCCN(c2ncnc3c2oc2ccccc23)C1 (configuration not stated) | 0 (inactive)
CC(C)CN(C(=O)COC(=O)Cc1n[nH]c(=O)c2ccccc12)C1CCS(=O)(=O)C1 (configuration not stated) | 0 (inactive)
O=c1c2cc(Br)ccc2nc(-c2cccc(C(F)(F)F)c2)n1O | 1 (active)
Cc1ccccc1NC(=S)NC(=O)c1cncc(Br)c1 | 1 (active)
O=C(Nc1nnc(-c2cccs2)o1)c1cccc(Oc2ccccc2)c1 | 1 (active)
CC(C)N(Cc1nc(-c2ccccc2)no1)C(=O)CSc1ccccc1 | 0 (inactive)
C=CCOc1ccc(/C(O)=C2/C(=O)C(=O)N(CCCN3CCOCC3)C2c2ccccc2)cc1 (configuration not stated) | 0 (inactive)
Cn1cccc1/C=N/n1c(-c2ccc(C(C)(C)C)cc2)n[nH]c1=S | 0 (inactive)
Cc1cccc(-n2c(O)c(/C=N/NC(=O)c3ccccc3Cl)c3ccccc3c2=O)n1 | 3 (inactive)
NS(=O)(=O)c1ccc(NC(=O)C2COc3ccccc3O2)cc1 (configuration not stated) | 0 (inactive)
CC12CN(Cc3ccccc3)CC(C)(CN(Cc3ccccc3)C1)C2=NO | 0 (inactive)
CC(C)CNC(=S)NC(=O)c1ccccc1Cl | 1 (active)
COc1ccc(-c2cc(C(F)(F)F)c3c(n2)sc2c(O)cc(=O)[nH]c23)c(OC)c1 | 0 (inactive)
CN1CCN(CC(=O)N2c3ccccc3C(C)(c3ccccc3)CC2(C)C)CC1 (configuration not stated) | 0 (inactive)
CCOC(=O)N1CCC(n2c(=S)[nH]c3ccccc3c2=O)CC1 | 1 (active)
CCCN(CCC)CCCNC(=O)c1cc2c(=O)n(C)c3ccccc3c2n1C | 0 (inactive)
Cc1cccc(-n2c(-c3csc(C(C)C)c3)n[nH]c2=S)c1 | 1 (active)
COC(=O)C1=C(C)NC(=O)/C1=C\c1ccco1 | 0 (inactive)
Cc1ccc2nc(NC(=S)NC(=O)c3cccs3)sc2c1 | 0.5 (inactive)

SMILES | manual score
CCn1c(SCC(=O)NC(=O)NCc2ccco2)nc2sc(C)c(C)c2c1=O | 1 (active)
C=C(C)C1CC=C(C)/C(=N/NC(=S)Nc2ccccc2)C1 (configuration not stated) | 0 (inactive)
CCCc1cc(-c2n[nH]c(=S)n2C(C)c2ccccc2)cs1 (configuration not stated) | 0 (inactive)
CCOC(=O)c1c(C)n(C)c2ccc(O)c(CN3CCC(C)CC3)c12 | 0 (inactive)
CCn1c2ccccc2c2cc(/C=N/n3cn[nH]c3=S)ccc21 | 1 (active)
CSc1cccc(NC(=O)CN(c2ccccc2)S(=O)(=O)N(C)C)c1 | 0 (inactive)
CCCCCc1nnc(NC(=O)Cc2cccs2)s1 | 0 (inactive)
CCOc1ccc(-c2cc(C)n3nc(C(N)=O)cc3n2)cc1 | 0 (inactive)
CCOn1c(=O)c(-c2cccs2)[n+]([O-])c2ccccc21 | 3 (inactive)
COc1ccc(OCc2nc(N)nc(Nc3ccccc3)n2)cc1 | 0 (inactive)
CCOC(=O)Cc1csc(NC(=S)NC(=O)c2ccccc2Br)n1 | 1 (active)
O=C(Nc1ccccc1N1CCCCC1)c1ccccc1F | 0 (inactive)
COc1ccc(S(=O)(=O)NCCC(=O)NC2CCCCCCC2)cc1 | 0 (inactive)
COc1ccccc1N=Cc1nc(-c2ccccc2)oc1OC(C)=O | -1 (active)
CCc1cc2cccc(C)c2nc1SCC(=O)c1ccc(NC(C)=O)cc1 | 1 (active)
C=CCn1c(SCC(=O)Nc2sccc2C(N)=O)nc2ccc(Cl)cc2c1=O | 1 (active)
Cc1sc2nc(C(C)C)nc(SCC(=O)NCc3ccco3)c2c1C | 1 (active)
CCCc1cc(-c2n[nH]c(=S)n2Cc2ccccc2)cs1 | 1 (active)
CCN(CC(=O)c1c(N)n(C)c(=O)n(C)c1=O)c1cccc2ccccc12 | 0 (inactive)
CCNC(=S)Nc1scc(-c2ccccc2)c1C(=O)OCC | 1 (active)
Cc1nc(NCCc2ccc(S(N)(=O)=O)cc2)c2c(C)c(C)sc2n1 | 1 (active)
COc1cc(NC(=O)CSCc2cnn(-c3ccccc3)c2-n2cccc2)cc(OC)c1 | 0 (inactive)
O=c1[nH]c(NCCO)nc2c1C1(CCCCC1)Cc1ccccc1-2 | 0 (inactive)
S=C(Nc1ccc(Cl)cc1)c1nc2ccccc2[nH]1 | 1 (active)

SMILES | manual score
Cc1c(C(=O)NCc2cccnc2)oc2ccc(S(=O)(=O)N3CCC4(CC3)OCCO4)cc12 | 0 (inactive)
Cc1cc2c(cc1C)NC(c1c(C)n(C)n(-c3ccccc3)c1=O)C1=C(CC(C)(C)CC1=O)N2 (configuration not stated) | 3 (inactive)
O/N=C/c1cc(Cl)ccc1OCc1cccc2ccccc12 | 0 (inactive)
CCOc1ccc(OCCSc2nc3ccccc3[nH]2)cc1 | 0 (inactive)
Cc1cccc(C)c1NC(=S)NC(=O)c1ccccc1F | 1 (active)
CC1CN(S(=O)(=O)c2ccc(C(=O)Nc3nnc(-c4ccc5c(c4)CCCC5)o3)cc2)CC(C)O1 (configuration not stated) | 1 (active)
Cc1cccc(NC(=S)NNC(=O)c2csc3c2CCC(C)C3)c1 (configuration not stated) | 1 (active)
C/C(=N\NC(=O)COc1ccc(C)cc1C(C)C)c1ccc(-n2ccnc2)cc1 | 0 (inactive)
CC(Nc1nc(N2CCCC2)nc2ccccc12)c1ccccc1 (configuration not stated) | 0 (inactive)
COc1ccc(Nc2nnc(Cc3ccccc3)c(=O)[nH]2)c(OC)c1 | 0 (inactive)
COC(=O)c1ccccc1NC(=S)NC(NC(=O)c1ccccc1[N+](=O)[O-])C(Cl)(Cl)Cl (configuration not stated) | 1 (active)
CCN(CC)CCCn1c(=S)[nH]c2cc(Cl)ccc2c1=O | 0 (inactive)
CCOc1ccccc1Cn1c(=O)oc2ccc(C)cc21 | 0 (inactive)
CCCOC(=S)NC(=O)c1sc2ccccc2c1Cl | 1 (active)
CC(=O)c1cccc(NC(=O)C2CCCN2S(=O)(=O)c2cccc3cccnc23)c1 (configuration not stated) | 0 (inactive)
CCn1c(SCC(=O)c2cc(C)n(CC3CCCO3)c2C)nc2ccccc21 (configuration not stated) | 0 (inactive)
O=c1c2ccccc2nc(-c2ccccc2)n1/N=C/c1ccc([N+](=O)[O-])cc1 | 0 (inactive)
CCOC(=O)/C(=C/C=C1\Sc2ccccc2N1CC)C(C)=O | 3 (inactive)
O=C(NC(=S)N1CCN(Cc2ccc3c(c2)OCO3)CC1)c1cccc(Br)c1 | 1 (active)
CCCN1C(=O)/C(=C/c2ccc(C)s2)NC1=S | 1 (active)
COC(=O)c1sc(N2C(=O)C(O)=C(C(=O)c3ccc(C)o3)C2c2ccc(F)cc2)nc1C (configuration not stated) | -1 (active)
CC(C)COc1ccc(Cc2cnc(N)nc2N)cc1 | 0 (inactive)
O=C(CCSCc1cccc(Cl)c1)NCCc1ccc(Cl)cc1 | 0 (inactive)
C/C(=N/NC(=S)Nc1ccccc1)c1ccc2c(c1)OCO2 | 1 (active)
